Results reported in PubChem BioAssay AID1835 (Johns Hopkins Ion Channel Center, 2009).
Hit rate of the full screen: of about 2,400 compounds, about 750 (31%) were called active. The list shows a part of the results. Values without a mark were called inactive.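 Rule for the calls: active = median signal gain over dofetilide-blocked control wells reaching their mean plus 3 SD, so readout 1 at least 0; inactive = the rest.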

These molecules were tested against Voltage-gated inwardly rectifying potassium channel KCNH2 (Homo sapiens) (UniProt Q12809) (assay: hERG protection against dofetilide inhibition, confirmation, cell-based, thallium flux, duplicate retest, dofetilide IC70 (AID 1835)). Conditions: hERG cell line, FluxOR thallium flux, dofetilide-blocked; at 10 µM; hits give high values.
Sequence of Voltage-gated inwardly rectifying potassium channel KCNH2 (Homo sapiens) (Q12809 whole entry, looked up): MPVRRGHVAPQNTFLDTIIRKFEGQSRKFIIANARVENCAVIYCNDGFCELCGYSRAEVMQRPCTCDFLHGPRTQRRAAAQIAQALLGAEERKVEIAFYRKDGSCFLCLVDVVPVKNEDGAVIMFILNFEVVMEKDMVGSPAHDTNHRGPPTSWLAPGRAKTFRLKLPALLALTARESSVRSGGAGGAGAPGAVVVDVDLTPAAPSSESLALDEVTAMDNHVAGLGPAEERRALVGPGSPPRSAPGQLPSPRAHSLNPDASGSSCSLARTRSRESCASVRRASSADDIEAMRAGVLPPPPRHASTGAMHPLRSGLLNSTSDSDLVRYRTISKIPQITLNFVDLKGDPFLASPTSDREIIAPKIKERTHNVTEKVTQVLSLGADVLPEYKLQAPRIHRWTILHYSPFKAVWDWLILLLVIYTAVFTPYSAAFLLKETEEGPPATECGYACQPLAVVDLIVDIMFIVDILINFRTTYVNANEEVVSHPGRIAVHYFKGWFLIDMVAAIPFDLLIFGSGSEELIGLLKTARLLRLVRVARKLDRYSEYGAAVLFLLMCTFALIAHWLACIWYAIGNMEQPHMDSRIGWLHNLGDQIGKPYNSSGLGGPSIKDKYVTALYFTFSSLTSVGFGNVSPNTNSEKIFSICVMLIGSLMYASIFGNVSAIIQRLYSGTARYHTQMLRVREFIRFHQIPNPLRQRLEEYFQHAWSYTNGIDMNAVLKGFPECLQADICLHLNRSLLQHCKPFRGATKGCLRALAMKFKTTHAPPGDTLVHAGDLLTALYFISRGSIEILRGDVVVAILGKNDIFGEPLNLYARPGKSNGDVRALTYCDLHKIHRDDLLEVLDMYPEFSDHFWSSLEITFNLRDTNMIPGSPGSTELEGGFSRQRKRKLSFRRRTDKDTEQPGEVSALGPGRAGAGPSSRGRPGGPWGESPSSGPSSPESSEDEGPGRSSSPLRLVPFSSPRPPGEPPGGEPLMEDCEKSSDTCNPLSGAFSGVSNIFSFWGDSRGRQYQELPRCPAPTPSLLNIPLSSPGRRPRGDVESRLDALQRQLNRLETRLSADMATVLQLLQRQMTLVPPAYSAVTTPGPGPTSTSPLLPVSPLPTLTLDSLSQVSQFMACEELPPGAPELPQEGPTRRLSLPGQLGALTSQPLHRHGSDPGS

SMILES	activity increase over dofetilide control, less the hit threshold
COc1ccccc1Cn1c(=S)[nH]c2ccc(Br)cc2c1=O	6% (active)
CC1Oc2ccccc2N(CC(=O)N2CCCCCC2)C1=O (stereo not drawn)	-19%
COc1ccccc1NC(=O)Cc1nnc(SCC(=O)Nc2nccs2)n1C	-10%
COc1ccc(C(=O)CSc2nnc3ccc(-c4ccccn4)nn23)cc1	-11%
O=C1OCCC1Sc1nc2ccccc2c(=O)n1Cc1ccc(F)cc1 (stereo not drawn)	9% (active)
COC(=O)c1sccc1NC(=O)CSc1ccccc1NS(=O)(=O)c1cc(Cl)ccc1Cl	-3%
O=C(C[n+]1ccccc1)N/N=C/c1ccc(Cl)c(Cl)c1	-13%
CCn1c(=S)[nH]c2sc3c(c2c1=O)CCCCC3	107% (active)
O=S(=O)(Nc1ccc(O)c2ccccc12)c1ccc(F)cc1	-58%
COc1ccc(C(=O)Nc2ccccc2C(=O)O)cc1Cl	5% (active)
CCC(NS(=O)(=O)c1cn(C)nc1C)c1ccccc1 (stereo not drawn)	-8%
Cc1nn(Cc2ccccc2)c2c1C(c1cccnc1)C(C#N)=C(N)O2 (stereo not drawn)	-6%
O=C(NCc1cccnc1)c1ccc(NS(=O)(=O)c2ccc(F)cc2)cc1	-9%
Cn1cc(/C=C2\SC(=O)NC2=S)c2ccccc21	-24%
O=C(CCSCCc1ccccn1)Nc1cccc([N+](=O)[O-])c1	-4%
COC(=O)c1ccc(C(=O)NC(=S)Nc2nc3c(s2)CCCC3)cc1	13% (active)
CSc1nc(-c2ccccc2)[nH]c(=S)c1C(C)=O	61% (active)
COc1ccc(C)cc1-n1nnnc1SCc1nc2ccccc2c(=O)[nH]1	-16%
O=C(CNC1CCCCCC1)Nc1ccccc1N1CCOCC1	-12%
O=C1CC(C(=O)N2CCOCC2)C2(CCCCC2)O1 (stereo not drawn)	-19%
Brc1ccc(-c2csc(N3CCCCCC3)n2)cc1	-3%
COc1ccc(C(=O)NNC(=O)CSc2nnc(COc3ccccc3)n2C)cc1	-24%
CCC(C)(C)NC(=O)c1ccc(Sc2nncn2C)c([N+](=O)[O-])c1	-4%
CC(C)c1nc2sc3c(=S)nc[nH]c3c2c2c1CCC2	52% (active)
COCCCN1C(=O)C(=O)/C(=C(/O)c2ccc(S(=O)(=O)N3CCOCC3)cc2)C1c1ccc(F)cc1 (stereo not drawn)	-5%
COc1cccc(N2CC(C(=O)Nc3nnc(SCC(=O)NCC4CCCO4)s3)CC2=O)c1 (stereo not drawn)	-4%
Cc1ccc(C)c(/C=C/C(=O)c2ccccc(=O)c2O)c1	-3%

SMILES	activity increase over dofetilide control, less the hit threshold
CC(=O)N(C1=C(N)C(=O)c2ccccc2C1=O)C(C)C	-12%
C/C(=N\NC(=O)c1cc2ccccc2cc1O)c1ccccn1	-10%
CCOC(=O)CC(=O)CSc1nc2c(C)c(C)ccc2cc1C	-7%
CSc1nc(C)c(Cc2ccccc2)c(=O)[nH]1	-20%
O=C(NC(=S)Nc1nc(-c2ccc([N+](=O)[O-])cc2)cs1)c1ccco1	16% (active)
C=C(C)CNC(=S)Nc1nc2c(cc1C(=O)OCC)CCCC2	-4%
COC(=O)C1CCCN1C(=O)COc1ccc(Cl)cc1Br (stereo not drawn)	-7%
Cc1cccc(NC(=O)CN2C(=O)S/C(=C\c3cccn3-c3cccc(C(=O)O)c3)C2=O)c1	7% (active)
O=C(c1ccc(Cl)c(S(=O)(=O)N2CCCC2)c1)N1CCN(c2ccccc2F)CC1	-1%
Cc1ccc2nc(SCC(=O)N3CCCCCC3)nc(=O)n2c1	-20%
CC(C)(C)c1nc(SCC(=O)N2CCCC2)c2ccccc2n1	-15%
COC(=O)CC1C(=O)NCCN1C(=S)NC(=O)c1sc2ccccc2c1Cl (stereo not drawn)	-1%
Cc1ccc(NS(=O)(=O)c2ccc(NC(=O)c3ccccc3C(=O)O)cc2)cc1C	-5%
COC(=O)c1sccc1NC(=S)N1CCN(C)CC1	-19%
O=C(NC(=S)Nc1ccccc1N1CCCC1)c1ccc(-c2cccc([N+](=O)[O-])c2)o1	-6%
O=[N+]([O-])c1ccccc1OCCNCc1ccccc1	9% (active)
Oc1c(N=NC(=S)Nc2ccccc2F)c2ccccc2n1Cc1ccc(F)cc1	32% (active)
Cc1c(-c2ccn[nH]2)cc(NC(=O)c2ccc(Cl)cc2)c(=O)n1N	7% (active)
O=c1c(-c2ccccc2)nc(-c2ccccc2)cn1O	33% (active)
Cc1nnc(SCc2cc(=O)oc3cc(O)ccc23)n1Cc1ccccc1	12% (active)
CCOC(=O)c1c(C)[nH]c(C)c1S(=O)(=O)N1CCCCC1	4% (active)
Cc1ccc(-c2nc(CSCC(=O)N3CCOCC3)c(C)o2)cc1	-9%
O=C(CSc1ncnc2c1cnn2-c1ccc(Cl)cc1)NCc1ccc2c(c1)OCO2	-2%
Cc1ccc(C)n1-n1c(C)nc2scc(-c3ccccc3)c2c1=O	-20%
O=[N+]([O-])c1cccc(/C=N/N=C\c2ccccc2)c1	-20%
CCNC(=O)C/C(C)=N/NC(=O)C(=O)Nc1ccc(CC)cc1	9% (active)
